The full ranking holds about 13,000 compounds; the median of “IFI” is about 4, and the highest 2% start at about 17. Many of the other results were omitted from the sample, so the highest values are more common in it than they were.

The nature of this test: GSK_TCMDC: Inhibition Frequency Index (IFI). The number of non-kinase HTS assays where a compound showed > 50 % inhibition, expressed as a percentage of the number of such assays in which the compound was tested. The class given is functional.
On to `COc1ccc2nc(NC(N)=NC(=O)Nc3ccccc3)nc(C)c2c1`, for which the IFI turned out to be 0.81%.

`Cc1ccc(/C=C/C(=O)NC2CCC(N3CCC(c4ccccc4C)CC3)CC2)cc1F` (stereo not drawn) came in with an IFI of 13.3%.

In turn, `CC(C)CCCC(C)(C)NC[C@@H](O)[C@H](Cc1ccccc1)NC(=O)c1cccc(OCC2CC2)c1` registered an IFI of 18.6%.

The compound `O=C(NC1CCC(N2CCC(Cc3ccc(F)cc3)CC2)CC1)c1cc2ccccc2[nH]1` (stereo not drawn) yielded an IFI of 14.7%.

In turn, `Cc1nn(-c2cccc(C(F)(F)F)c2)c2sc(C(=O)NC3CCN(C(C)C)CC3)cc12` returned an IFI of 10%.

The compound `CC1(C)C(=O)Nc2ccc3c(c21)CC1SC(=O)NN=C31` (stereo not drawn) had an IFI of 2.22%.

In the case of `CNc1ccc(CNCc2cccc(-c3ccc(-c4nc5cc(C(F)(F)F)ccc5[nH]4)cc3)c2)cc1`, the IFI amounted to 18.8%.

In turn, `Oc1ccc(CCCNc2nc(NCc3cccc4ccccc34)nc(N3CCNCC3)n2)cc1` yielded an IFI of 7.69%.

With `Cc1cc(N(C)C)nc(Nc2ccc(NC(=O)c3c(F)cccc3Cl)cc2)n1`, the IFI was determined as 1.89%.

For the compound `Cc1cc(N2CC=CCC2)nc(NC(=N)Nc2ccc(Cl)cc2)n1`, the IFI amounted to 4.29%.

The compound `COc1cccc(C(O)CNc2ccnc(Nc3ccc(Cl)cc3)n2)c1` (stereo not drawn) displayed an IFI of 19.8%.

Take `COc1ccc(/N=C(\N)Nc2ccccc2)nc1Cc1ccccc1`: the IFI is 30.2%.

In turn, `CCC(C)Oc1ccc(CCCON2C(N)=NC(N)=NC2(C)C)cc1` (stereo not drawn) had an IFI of 5.76%.

Take `Cc1cccc(Nc2nccc(NCC(O)c3cccc(C(F)(F)F)c3)n2)c1` (stereo not drawn): the IFI is 14.3%.

`NS(=O)(=O)c1cccc(Nc2nc(N[C@@H]3CCNC3)nc3cc[nH]c(=O)c23)c1` had an IFI of 18.2%.

With `Oc1c(CN2CCC(Cc3ccccc3)CC2)cc(Cl)c2cccnc12`, the IFI stood at 18.8%.

`CCCCN1CCN(c2cc(NS(=O)(=O)c3ccc(C(=O)Nc4ccc(C(F)(F)F)cc4)cc3)ccc2OC)CC1` gave an IFI of 3.97%.

`CC1(C)N=C(N)N=C(N)N1OCCCc1ccccc1`: the IFI amounted to 4.35%.

As to `COc1ccc(-c2ccc(NC(=O)c3cccc(Cl)c3)cc2)cc1CN1CCN(C)CC1`, the IFI is 7.84%.

On to `COc1ccc(NS(=O)(=O)c2ccc(C(=O)Nc3ccc(C(F)(F)F)cc3)cc2)cc1N1CCN(CC2CC2)CC1`, for which the IFI stood at 2.1%.

Regarding `CC[C@H](C)CNC(=O)c1cccc(-c2ccc(CN3CCC(N4CCCC4)CC3)cc2)n1`, the IFI turned out to be 9.09%.

Turning to `COc1ccccc1NC(=O)Nc1cccc(-c2cccc(-c3nc4cccc(C)c4[nH]3)c2)c1`, the IFI is 3.03%.

For `N=C1N=C(N)NC2(CCCCC2)N1OCCCOc1cccc2ccccc12`, the IFI amounted to 9.16%.

Take `O=C(CCc1c[nH]cn1)Nc1ccc(-c2ccc(-c3nc4cc(F)ccc4[nH]3)cc2)cc1`: the IFI amounted to 6.48%.

As to `CC(CN(C)C)C(=O)Nc1ccc(-c2ccc(-c3nc4cc(C(F)(F)F)ccc4[nH]3)cc2)cc1` (stereo not drawn), the IFI was determined as 3.6%.

`CN(C)c1ccc(OCCCCCCOc2ccccc2)cc1` came in with an IFI of 0.72%.

Take `Clc1ccc(Cl)c2[nH]c(CNCCCNc3nc4ccccc4[nH]3)cc12`: the IFI turned out to be 4.38%.

`CCOC(=O)c1cccc(NC(=O)Nc2cccc(-c3ncc(OCCCN)c4c3nc(-c3nonc3N)n4CC)c2)c1` showed an IFI of 16.5%.

`CC(C)COc1ccc(Cl)cc1Cc1nc(-c2nc3ccc(CN4CCCC4)cc3[nH]2)co1` yielded an IFI of 16.1%.

`O=C(Nc1cccc(C(F)(F)F)c1)c1ccc(S(=O)(=O)NCC2CCCN(CC3CCCCC3)C2)cc1` (stereo not drawn) showed an IFI of 5.1%.

`Cc1cc(NCCc2ccccc2)nc(NC(=N)Nc2ccc(Cl)cc2)n1` returned an IFI of 3.82%.

`OCC1CCN(Cc2cccc(-c3cccc(-c4nc5cc(C(F)(F)F)ccc5[nH]4)c3)c2)CC1` had an IFI of 5.83%.

Turning to `CCN(CC)CCCC(C)N/C(=N\c1ccccc1Br)Nc1ccc(C#N)cc1O` (stereo not drawn), the IFI was found to be 0%.

Consider `COc1ccc(C(=O)CCC(=O)N(Cc2ccc(-c3ccc(CNCCc4ccccc4)cn3)cc2)C(C)CN(C)C)cc1F` (stereo not drawn), for which the IFI was 6.9%.

Consider `CCN(CC)/C(=N/C(=N)NCc1cccc(Cl)c1)NCCCCCCN/C(=N\C(=N)NCc1cccc(Cl)c1)N(CC)CC`, for which the IFI came out at 13.8%.

Turning to `COc1ccc(CNC(=O)Nc2cc3cc(-c4ccc(CN5CCCC5)cc4)ccc3n3c(C)nnc23)cc1`, the IFI is 13.5%.

Turning to `O=C(/C=C/c1ccc(Cl)c(Cl)c1)NCCCCCN1CCCC(CCCNC(=O)Nc2ccc(C(F)(F)F)cc2)C1` (stereo not drawn), the IFI came to 11.3%.

The compound `C[C@H](Cc1ccc(OCCCCCCOc2ccc(C[C@@H](C)NC(=O)[C@H](O)c3cccc(Cl)c3)cc2)cc1)NC[C@H](O)c1cccc(Cl)c1` registered an IFI of 11.3%.

`Cc1cc(=O)[nH]c(-n2nc(C)cc2NC(=O)C(c2ccccc2)c2ccccc2)n1` came in with an IFI of 10.4%.

As for `CCCOc1c(CCNCCCCNCCc2ccc3ccccc3c2OCCC)ccc2ccccc12`, the IFI was determined as 14.7%.

In the case of `CCn1c(-c2nonc2N)nc2c(-c3cccc(NC(=O)Nc4ccccc4Cl)c3)ncc(OCCCN)c21`, the IFI stood at 18.2%.

Regarding `c1ccc2c(CNCCCCCCNCc3c(OCC4CC4)ccc4ccccc34)c(OCC3CC3)ccc2c1`, the IFI was 18.7%.

As to `COc1ccccc1-c1ccc(C(=O)NCC2CCCN(Cc3cccc(C(F)(F)F)c3)C2)s1` (stereo not drawn), the IFI turned out to be 3.7%.

The compound `C[C@H](Cc1ccc(OCCCCCCOc2ccc(C[C@@H](C)N[C@H](C)c3ccccc3)cc2)cc1)NC[C@H](O)c1cccc(Cl)c1` gave an IFI of 19.6%.

In the case of `Cc1nc2ccc(-c3ccc(OC(F)(F)F)cc3)cc2c(O)c1C#N`, the IFI came out at 1.82%.

With `c1ccc(CCNc2ccnc(Nc3ccc4[nH]nnc4c3)n2)cc1`, the IFI amounted to 3.23%.

With `CC(C)(C)c1ccc(C(=O)Nc2cccc(Nc3c(C(=O)NCc4cccc(C(F)(F)F)c4)cnc4c(O)cccc34)c2)cc1`, the IFI was found to be 3.68%.

Turning to `Nc1nccc2ccc(-c3ccncc3)cc12`, the IFI amounted to 3%.

With `Cc1ccc2[nH]c(-c3cc(-c4cccc(C#N)c4)cnc3N)nc2c1`, the IFI turned out to be 7.14%.

`O=C(/C=C/c1ccc(Cl)c(Cl)c1)NCCCCCN1CCC(c2c[nH]c3c(-c4ccccc4)cccc23)CC1` came in with an IFI of 8.09%.

The compound `O=C(Nc1cccc(-c2cccc(-c3nc4cc(C(F)(F)F)ccc4[nH]3)c2)c1)c1cccnc1` had an IFI of 4.59%.

On to `CS(=O)(=O)NCCCNCc1ccc(-c2ccc(-c3nc4cc(F)ccc4[nH]3)cc2)cc1`, for which the IFI turned out to be 5.94%.

The compound `CC(C)N1CCC(N(Cc2ccc(-c3ccc(C(F)(F)F)cc3)cc2)C(=O)Cn2c(CCc3cccc(F)c3F)nc(=O)c3cccnc32)CC1` had an IFI of 16.1%.

`COc1cccc(Nc2nccc(-c3c(-c4cccc(NC(=O)c5c(F)cccc5F)c4)nn4ccccc34)n2)c1` displayed an IFI of 4.39%.

In turn, `Cc1cc(NCCC(=O)Nc2ccccc2)nc(NCCOc2ccccc2)n1` came in with an IFI of 4.88%.

In turn, `O=C(Nc1ccc(SC(F)(F)F)cc1)Nc1ccc(Cl)c(Cl)c1` returned an IFI of 18.7%.

In the case of `Cc1ccccc1CN1CCCN(Cc2ccc(C(=O)Nc3ccc(Cl)cc3)cc2)CC1`, the IFI amounted to 10.2%.

With `c1ccc2c(CNCCCN3CCN(CCCNCc4c5ccccc5cc5ccccc45)CC3)c3ccccc3cc2c1`, the IFI amounted to 15.3%.

On to `CCCN1CCN(c2cc(S(=O)(=O)Nc3ccc(C(=O)NCc4cccc(C(F)(F)F)c4)cc3)ccc2OC)CC1`, for which the IFI amounted to 24.1%.

In turn, `CCNc1cc(C)nc(Nc2ccc(NC(=O)c3c(F)cccc3Cl)cc2)n1` showed an IFI of 18.2%.

Compound `Cc1c(CN2CCCCC2)cccc1OCCCNc1nc(NCCc2ccc(O)cc2)nc(N2CCNCC2)n1` showed an IFI of 7.58%.

The compound `COc1ccc(CNC2Cc3ccccc3C2)cc1-c1ccc(S(=O)(=O)NCc2ccccc2)s1` had an IFI of 12.3%.

Turning to `CCN(CC)C(C)(C)CN(Cc1ccc(-c2ccc(C(F)(F)F)cc2)cc1)C(=O)Cn1c(CCc2cccc(F)c2F)nc(=O)c2ccccc21`, the IFI is 6.94%.

Regarding `COc1cc(C(=O)Nc2ccc(-c3nc4ccccc4[nH]3)cc2)cc(OC)c1OC`, the IFI amounted to 1.4%.

In turn, `Oc1ccc(CCNc2nc(NCCCOc3cccc(-c4ccccc4)c3)nc(N3CCNCC3)n2)cc1` registered an IFI of 18.8%.

In turn, `COc1ccccc1C1CCN(C2CCC(NC(=O)c3cc(-c4ccc(Cl)cc4)cs3)CC2)CC1` (stereo not drawn) yielded an IFI of 16.4%.

As for `O=C(N[C@@H](Cc1ccccc1)[C@H](O)CNCCC(F)(F)F)c1cccc(OCC2CC2)c1`, the IFI was found to be 6.1%.

In turn, `O=C(Nc1ccc(N2CCC(Nc3ccccn3)CC2)cc1)c1cnc(Cl)c(Cl)c1` yielded an IFI of 17.4%.

As for `O=C(Nc1ccc(Cl)cc1)Nc1ccc2nonc2c1`, the IFI was 12.8%.

The compound `Cc1ccc(O)cc1C[C@@H]1C(=O)CC[C@@]2(C)[C@H]1CC[C@]2(C)O` gave an IFI of 0%.

Compound `Oc1ccc(CCNc2nc(NCc3ccccc3-c3ccc(C(F)(F)F)cc3)nc(N3CCNCC3)n2)cc1` showed an IFI of 13.1%.

As for `COc1cc2nc(-c3ccc(Br)cc3)cc(N)c2cc1OC`, the IFI worked out at 11.1%.

In turn, `Clc1cccc(Nc2ccc3c(N4CCCCC4)ncnc3n2)c1` showed an IFI of 8.33%.

Compound `COc1cc(F)c2nccc([C@@H](O)CN3CCC(NCc4cc5c(cc4F)OCCO5)CC3)c2c1` displayed an IFI of 1.59%.

Turning to `Fc1cccc(C=NN=c2cc[nH]c3ccc(C(F)(F)F)cc23)c1`, the IFI was determined as 0%.

`CCn1c(-c2nonc2N)nc2c(-c3cccc(NC(=O)Nc4cccc(C(F)(F)F)c4)c3)ncc(OCCCN)c21` registered an IFI of 14.6%.

Take `COc1ccc(CCNCCCCCCNCCc2ccc(OC)c(OC)c2Cl)c(Cl)c1OC`: the IFI was determined as 2.94%.

In turn, `Cc1cccc2nc(-c3ccc(-c4cccc(CNCCCNS(C)(=O)=O)c4)s3)[nH]c12` yielded an IFI of 3.96%.

With `OC(CNc1ccnc(Nc2cccc(Cl)c2)n1)c1ccccc1C(F)(F)F` (stereo not drawn), the IFI is 20.4%.

For `CCN(CC)CCN(Cc1ccc(-c2ccc(C(F)(F)F)cc2)cc1)C(=O)Cn1c(SCc2ccc(F)cc2)cc(=O)c2ccccc21`, the IFI was determined as 7.64%.

Turning to `CN1CCC(NCc2cccc(-c3cccc(S(=O)(=O)NCc4ccccc4)c3)c2)CC1`, the IFI came out at 11.2%.

For `O=C1CCCN1CCCNCc1ccc(-c2ccc(-c3nc4cc(C(F)(F)F)ccc4[nH]3)s2)cc1`, the IFI came out at 6.67%.

For `Clc1ccc(/N=C(/NCCCCCCCN/C(=N\c2ccc(Cl)cc2)Nc2ccc(Cl)cc2)Nc2ccc(Cl)cc2)cc1`, the IFI was 17.1%.

Turning to `C=CCOc1ccc2ccccc2c1CNCCCCCCNCc1c(OCC=C)ccc2ccccc12`, the IFI worked out at 19.6%.

Regarding `Cc1ccc(Nc2nccc(NCC(O)c3cccc(F)c3)n2)cc1` (stereo not drawn), the IFI was found to be 9.71%.

As for `O=C(Nc1ccc(C(=O)Nc2cccc(C3=NCCN3)c2)cc1)Nc1ccc(C2=NCCN2)cc1`, the IFI stood at 3.57%.

Compound `CCn1c(-c2nonc2N)nc2c(-c3cccc(NC(=O)Nc4ccc(Cl)cc4)c3)ncc(OCCCN)c21` gave an IFI of 19.3%.

As for `COc1cc(NCCCNCc2cn(Cc3cc(Br)cc(Br)c3)c3ccccc23)nc2ccccc12`, the IFI was 17.4%.

Regarding `CN1CCC(NCc2ccc(-c3cccc(-c4nc5ccccc5[nH]4)c3)cc2)CC1`, the IFI was determined as 4.76%.

As to `CCN1CCC(N(Cc2ccc(-c3ccc(C(F)(F)F)cc3)cc2)C(=O)Cn2c(SCc3ccc(F)cc3)nc(=O)c3c2CCC3)CC1`, the IFI was found to be 12.5%.

On to `CN1CCN(CCc2ccc3nc(-c4csc(Cc5cc(Cl)ccc5OCc5ccccc5)n4)[nH]c3c2)CC1`, for which the IFI turned out to be 10.2%.

`O=C(/C=C/c1ccc(Cl)cc1)NCCCCCN1CCCN(C(=O)Nc2ccc(Cl)c(C(F)(F)F)c2)CC1` yielded an IFI of 14.3%.

`COc1cc2nc(C)nc(Nc3ccc(Cc4ccccc4)cc3)c2cc1OC` showed an IFI of 6.35%.

The record behind these values is ChEMBL document CHEMBL1157539, “Thousands of chemical starting points for antimalarial lead identification” (Nature, 2010).
